Test results as given in PubChem BioAssay AID2315 (National Center for Advancing Translational Sciences (NCATS), 2010).
The whole screen tested about 290,000 compounds, of which about 27,000 (9.3%) were called active. What follows is part of a selection rich in actives, with near analogues and random picks from the rest. A number with no mark means an inactive call. Rule as the data show it: active = inhibition mostly above about 28% (no sharp cut-off); inactive = mostly below about 43%.

Assay: A qHTS for Small Molecule Inhibitors of Shiga Toxin; also: 0% is about no effect
Settings: Vero cells, Shiga toxin protein synthesis inhibition reporter; at 38.7 µM, active compounds read high

Structure (SMILES) | inhibition
CN(C)c1ccc(-c2nnc(-c3cccnc3)o2)cc1 | 104% (active)
COc1ccccc1C1=Nc2cccc3cccc(c23)N1 | -3.03%
COc1ccc(OCCC(=O)c2ccc(OC)cc2)cc1 | -6.88%
Cc1cccc(COc2ccccc2/C=N/Nc2ccc([N+](=O)[O-])cc2)c1 | -8.03%
Cn1c(CCN2CCCC2)nc2cc(NS(=O)(=O)c3ccccc3)ccc21 | 0.447%
N#CCC(=O)N/N=C/c1cn(Cc2ccc3ccccc3c2)c2ccccc12 | -10.8%
O=C(Cc1coc2ccc3ccccc3c12)NCc1cccs1 | 1.44%
C[C@H](NC(=O)C1CCN(S(=O)(=O)c2ccccc2)CC1)C(=O)NCc1ccccc1 | -3.31%
CCOC(=O)Cc1csc(SCc2cc(=O)oc3cc(O)ccc23)n1 | -5.09%
O=C(O)CC(CC(=O)N1CCOCC1)c1ccccc1 (configuration not stated) | -6.69%
COCC1CCCN(Cc2nc(-c3ccc4c(c3)OCO4)no2)C1 (configuration not stated) | 53.7% (active)
Cc1cc(C(=O)NC2CC(C)(C)Cc3c2cnn3-c2ccccc2)n[nH]1 (configuration not stated) | -14.3%
Clc1c(OCCCn2ccnc2)ccc2ccccc12 | 17.6%
Cc1ccc(CS(=O)(=O)CCC(=O)NCc2ccc(F)cc2)cc1 | -8.45%
O=C(COc1ccc(Cl)cc1)NCCSc1ccccc1 | -8.84%
CCc1ccccc1NC(=O)NCCN1CCCCC1 | -9.72%
CCCCC(CC)C(=O)Nc1ccc(Cl)cn1 (configuration not stated) | 6.98%
C=CCc1cc(S(=O)(=O)c2ccc(O)c(CC=C)c2)ccc1O | -18%
O=C(Nc1ccc(Cl)cc1)Nc1ccc(Oc2cccnc2)nc1 | 51.4% (active)
Cc1ccc(/C=N/NC(=S)Nc2cccc(S(=O)(=O)N(C)C)c2)o1 | 40.8%
CCc1c(C)nc(N)n2c(SCC(=O)NC3CCCCC3)nnc12 | -19.4%

Structure (SMILES) | inhibition
O=C(CS(=O)(=O)c1ccccc1)Nc1ccc(S(=O)(=O)Nc2ccccn2)cc1 | -7.44%
COc1ccc(/C=N/OCc2ccccc2C#N)c(OC)c1 | 70.8% (active)
CCCc1nnc(NC(=O)CCC(=O)N2CCN(S(=O)(=O)c3ccc(OC)cc3)CC2)s1 | 4.3%
Cc1noc(C)c1-c1ccc2ncnc(NCc3ccc4[nH]ccc4c3)c2c1 | 70.1% (active)
Cc1ccc2c(c1)N(CC(=O)N1CCC(O)CC1)C(=O)CO2 | 1.8%
COC(=O)/C(C#N)=C/c1occc1C | -2.66%
NC(=O)CCN1CCN(S(=O)(=O)/C=C/c2ccccc2)CC1 | 3.87%
COc1ccc(CCNC(=O)CCC(=O)NC2CCCCC2)cc1OC | 10.5%
CCOc1cccc(-n2nnnc2-c2ccc(OC)cc2)c1 | 0.378%
CC(C)(C)OC(=O)NCCCCCC(=O)N/N=C/c1coc2ccccc2c1=O | 69.6% (active)
O=Cc1cn(-c2ccccc2)nc1-c1ccccn1 | 16.4%
CC1CCN(C(=O)CCNC(=O)c2ccccc2)CC1 | 43.4% (active)
Cc1cccc2[nH]c(CN(C)C(=O)C3CCC(=O)N(CCc4ccccc4)C3)nc12 (configuration not stated) | 17.9%
C[n+]1cc(-c2ccccc2)oc1-c1ccccc1 | 88.6% (active)
Cc1csc(NC(=O)CSc2nnc(-c3cccnc3)o2)n1 | -20.1%
COc1ccccc1NC(=O)C(C)OC(=O)CC1CCCC1 (configuration not stated) | -16.1%
C=CCn1c(SCc2ccc(C(=O)NCCO)cc2)nc2ccccc2c1=O | -5.58%
COc1ccc(NC(=O)CN2C(=O)CSc3ccc(S(=O)(=O)N4CCC(C)CC4)cc32)cc1 | 1.63%
CC(=O)N1c2ccc(S(=O)(=O)N3CCCC(C(=O)NCc4ccc(Cl)cc4)C3)cc2CC1C (configuration not stated) | 8.69%
COCC1CCN(C(=O)c2ccc3oc(Cc4ccccc4)nc3c2)C1 (configuration not stated) | 42.2% (active)
Fc1ccc(/C=N/Nc2nc(-c3cccnc3)nc3ccccc23)cc1 | 47.7% (active)

Structure (SMILES) | inhibition
COC(=O)c1cn(C(=O)c2ccc(Cl)cc2)c2ccccc12 | 10.5%
Cc1cccn2c(=O)c3cc(C(=O)NC4CCCCC4)sc3nc12 | -2.1%
CC1CCCCN1C(=S)NCc1ccccc1 (configuration not stated) | -6.29%
Cc1cccc(N2C(=O)N3[C@H](c4ccc(F)cc4)[C@@H]4C(=O)N(C5CCCCC5)C(=O)[C@@H]4[C@]3(Cc3ccccc3)C2=O)c1 | -2.98%
COc1ccccc1CCNS(=O)(=O)c1cn(C)nc1C | -8.83%
CCOC(=O)CSc1nc2ccc(C)cc2n2cnnc12 | 9.64%
Cc1cccc(N2C(=O)SC(N(CC(=O)O)c3cccc(C)c3)C2=O)c1 (configuration not stated) | 49.7%
CC(C)Sc1ncnc2c1cnn2-c1ccccc1 | 96.6% (active)
Cc1ccc(NN=C2C(=O)OC(C)(C)OC2=O)c(C)c1 | 93.9% (active)
Cc1ccc(S(=O)(=O)N/N=C(\c2ccccc2)C2CC2)cc1 | -3.31%
O=C1c2ccccc2S(=O)(=O)N1Cc1c(F)cccc1Cl | -12.9%
CC(=O)Nc1ccc(S(=O)(=O)N2CCC(C(=O)NC3CC3)CC2)cc1 | -3.15%
COc1ccccc1Nc1nc(N)nc(CSC(=S)N2CCOCC2)n1 | 68.3%
O=S(=O)(Nc1ccc2[nH]ncc2c1)c1ccccc1Cl | -6.01%
O=C(CSc1nnc(CNC(=O)c2ccc(F)cc2)o1)Nc1ccc2c(c1)OCO2 | -2.6%
CCCCCC1CC(COc2ccccc2)OC1=O (configuration not stated) | -10.6%
COc1ccccc1Oc1ccc(N/C=C2/CCCC2=O)cc1 | 33.6%
Cc1cccc(-c2nc(Nc3ccc(O)cc3)c3ccccc3n2)c1 | -1.6%
O=C1CSC(=S)N1c1ccc(O)cc1 | -10.4%
CN1CCN(C(=O)CCc2nc(-c3ccc(Cl)cc3)no2)CC1 | 42.8%
